From PubChem
Tau fibril ThT = tau fibrillization inhibition (ThT binding). P10636. recombinant tau K18 P301L, heparin-induced fibrillization, ThT fluorescence. Potency, µM (series often up to 57.4 µM), inactives show at the highest dose activity, negative = inhibition, hits mostly inhibitors. actives 2.1% (n = 270,000); further: potency means the concentration at half of the fitted maximal effect; nearly all actives have a fitted effect of over 55% in size
Target sequence (P10636 561-689 P618L limits assumed): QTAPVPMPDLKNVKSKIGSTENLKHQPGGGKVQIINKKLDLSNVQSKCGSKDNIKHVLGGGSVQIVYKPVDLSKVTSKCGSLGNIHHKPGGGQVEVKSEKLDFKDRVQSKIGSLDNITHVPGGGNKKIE
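Recombinant human tau K18 fragment […] carrying P301L, 15 uM unlabeled plus 0.24 uM Alexa 594-labeled, was fibrillized with 20 uM heparin in 100 mM sodium acetate pH 7 for 6 hr at 37 C; 30 uM ThT fluorescence read after 1 hr.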
Sfp PPTase inh = inhibitors of Bacillus subtilis Sfp phosphopantetheinyl transferase. actives 3.5% (n = 310,000). Potency, µM, for inactives: largest response in the series, negative = inhibition, hits mostly inhibitors. Q9F4F7. AID 1490. Biochemical Sfp PPTase activity, qHTS;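 further: the enzyme is Sfp with the accession as filed and its product quenches rhodamine fluorescence; potency means the concentration at half of the fitted maximal effect; 0% = enzyme reaction without inhibitor and -100% = no enzyme wells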
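Buffer: 50 mM Hepes-Na pH 7.6, 10 mM MgCl2, 0.01% Nonidet P-40, 0.01% BSA. Enzyme 15 nM, pre-exposed to compound 15 min; substrates then added and fluorescence change tracked over 30 min.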
Tau fibril FP = tau fibrillization inhibition (FP) | actives 0.39% (n = 280,000) | AID 1468 | K18 P301L tau heparin fibrillization, Alexa594 FP, 6 h | P10636 | Potency, µM (titrated, usually from 57.7 µM), for the others: top-dose activity, negative = inhibition, hits mostly inhibitors; further: potency means the concentration at half of the fitted maximal effect; nearly all actives have a fitted effect of over 55% in size
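Recombinant K18 P301L […], labeled with Alexa 594 at 0.24 uM over 15 uM unlabeled; heparin inducer 20 uM final; 37 C, 6 hr; FP endpoint.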
Tau fluor counter = counter-screen for tau fibril formation inhibitors. AID 1463. actives 0.93% (n = 280,000). Potency, µM (highest dose often 57.7 µM), without a hit: at the highest dose activity change, negative = decrease. tau K18 P301L Alexa594 fluorescence, heparin fibrillization; further: potency means the concentration at half of the fitted maximal effect; nearly all actives have a fitted effect of over 55% in size
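Human tau K18 P301L (15 uM unlabeled, 0.24 uM Alexa 594-labeled) in 100 mM sodium acetate pH 7 with 20 uM heparin, 6 hr at 37 C. ThT 30 uM added, 1 hr ambient; Alexa 594 FP and total fluorescence read at 555/632 nm.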
Coupling enz = coupling enzyme interference in Giardia aldolase counter-screen. actives 0.67% (n = 290,000). activity change, negative = inhibition, % at 58.2 µM, hits read low. coupling enzyme system counterscreen, AmpLite Red fluorescence; in the data active means activity change below about -30%
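Activity here indicates interference with the coupling reaction, not aldolase inhibition. Compounds at 57.5 uM final met coupling enzymes for 10 min at RT; substrate and AmpLite Red detection followed, with a 525/598 nm fluorescence read after 20 min.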
* hit, by the source's call; ? = inconclusive; · = no result shown; ! = a repeat was not active; [ ] = dose if it differs, or a comment. A selection: hits, their analogues and other compounds. The true share with any hit is near 5.2%. Unless noted, the call rests on the fitted dose curve; in most records, active means well fitted curve in the direction sought with a large enough effect; inconclusive means small, poorly fitted or top-dose-only effect, or another doubt; inactive means no such curve, though single readings can be large; an effect the other way counts as inactive or inconclusive. Unless noted, on the % scale 0 is the no-effect control and ±100 the full control effect.

SMILES | Tau fibril ThT | Sfp PPTase inh | Tau fibril FP | Tau fluor counter | Coupling enz
Cc1ccc(N/N=C/c2c(O)cc(C)oc2=O)cc1 | ? | 56µM* | -6% | -21% | -3
Cc1ccccc1-c1cncnc1NCc1cccs1 | · | 2% | · | · | 14
O=C(Cc1cccs1)N=Nc1c(O)[nH]c2ccc(Br)cc12 | ? | 2% | -5% | -30% | 2
O=c1cnc2cnc(Oc3ccccc3)nc2n1Cc1ccc(F)cc1 | · | -1% | · | · | 0
COc1nc(/C=C/N(C)C)c([N+](=O)[O-])c(OC)n1 | 8.9µM* | -10% | -6% | ? | 0
COc1ccc(/C=C2\CCCC(C(=O)C(F)(F)F)=C2O)cc1 | ? | -12% | -10% | -17% | 2
O=C(Cn1c(=O)oc2ccccc21)Nc1n[nH]c(=S)s1 | -14% | 32µM* | -2% | -13% | 3
COC(=O)c1ccc(-c2nc3cc(N)ccc3o2)cc1 | 5µM* | 8% | 13% | -18% | 0
CC1(C)Cc2ccccc2C(/C(=N\Nc2cccc(Cl)c2)C(N)=O)=N1 | 14µM* | 1% | 9% | ? | -5
CCOC(=O)/C(=C\C=C1/Sc2ccccc2N1CC)C(C)=O | ? | -3% | 5% | -24% | -3
COC(=O)c1ccc(Nc2ncnc3c2cnn3-c2ccccc2)cc1 | ? | · | ? | -30% | ·
N#CC(C#N)=NNc1ccc(S(=O)(=O)N2CCCCC2)cc1 | 16µM* | 15% | 8% | ? | 18
CC[n+]1c(/C=C/Nc2ccccc2)sc2ccccc21 | ? | -18% | 1% | 28µM*[fluorescent] | 4
O=C(/C(=C/c1ccc(Cl)cc1)c1nc2ccccc2[nH]1)c1ccccc1 | 40µM* | 14% | ? | -22% | 2
Cc1c(O)cc2n(c1=O)-c1ccccc1C2(C)C | -10% | 15% | -9% | -4% | 2
COc1cc(-c2nc3ccccc3s2)ccc1O | ? | -10% | 7% | ? | 1
Cc1ccc(SCCC(=O)N/N=C/c2cccnc2)cc1 | -4% | 9% | 3% | -3% | -32*
Cc1nnsc1C(=O)Oc1ccccc1Cl | ? | · | -8% | -18% | ·
Cc1cccn2c(=O)c3cc(C(=O)NC4CCCC4)c(=N)n(Cc4ccc(F)cc4)c3nc12 | · | ? | · | · | -5
O=C(Cn1nnnc1-c1ccccc1F)Nc1ccc(F)c(F)c1 | 11% | · | -19% | -5% | ·
COc1cc(/C=N/Nc2nc3ccccc3[nH]2)cc(OC)c1O | 11µM* | 14µM* | ? | 16µM*[quencher] | 1
CCOC(=O)c1cnc(-n2[nH]c(C)cc2=O)[nH]c1=O | ? | 12% | -3% | -9% | -3
COC(=O)C(C(C)=O)C1=C/C(=N\S(=O)(=O)c2ccc(C)cc2)c2ccccc2C1=O (stereo not drawn) | 32µM* | ? | ? | ? | -33*
Nc1c(C(=O)Nc2cccc(Cl)c2Cl)sc2nc(-c3cccnc3)ccc12 | ? | -1% | 13% | -20% | -1
CCOc1ccc(/C=C(\C#N)C(=O)Nc2sc3c(c2C(=O)OC)C(C(=O)OC)CC3)cc1OC (stereo not drawn) | 3.2µM* | · | ? | -23% | ·
SMILES | Tau fibril ThT | Sfp PPTase inh | Tau fibril FP | Tau fluor counter | Coupling enz
CC(=O)c1sc(Nc2nc3cc4c(cc3s2)OCO4)nc1C | 3.2µM* | ? | 0% | ? | 2
CC(CN1CCOCC1)OC(=O)c1ccccc1 (stereo not drawn) | -3% | 14% | 4% | 2% | 6
COc1ccc(OC)c(NC(=O)Nc2cccc(OCc3cc(=O)n4cc(C)ccc4n3)c2)c1 | ? | · | ? | 13µM*[quencher] | ·
CC1CCc2onc(C(=O)N3CCN(c4cccc(C(F)(F)F)c4)CC3)c2C1 (stereo not drawn) | ? | · | -6% | -13% | ·
c1ccc(CCc2nn3c(Cc4ccccc4)nnc3s2)cc1 | -16% | 22µM* | 1% | -1% | 6
CCCc1nc(SCC(=O)c2ccc(OC)cc2)c2ccccc2n1 | ? | 79µM* | -15% | -15% | -1
CCCCN=Cc1c(C)[nH]n(-c2ccccc2)c1=S | ? | 10µM* | -9% | -13% | -14
CCOc1ccc(OCC)c(NC(=O)CCc2c(C)nc3c(c2C)c(=O)n(C)c(=O)n3C)c1 | 3% | · | 4% | -4% | ·
COc1ccc(CN(C)c2ccc(-c3nc(C)no3)cc2[N+](=O)[O-])cc1 | -3% | · | -6% | -11% | ·
C=CC1=C2C=C(C3CC3)N(C3CC3)C=C2C(=O)C(C)(OC(=O)c2ccco2)C1=O (stereo not drawn) | 1%[11.5 µM] | -19% | -11%[11.6 µM] | -3%[11.6 µM] | -11
CC1=NN(c2ccccc2)C(=O)/C1=C/C=C/C=C/N(C)C | 16µM* | ? | -5% | -27% | -9
CC[C@@H](C)[C@@H](C(=O)Nc1ccc(C)cc1)N1Cc2ccccc2C1=O | -12% | · | -2% | -16% | ·
Cc1c(CN2CCCCC2)c(O)n(CCCO)c(=O)c1C#N | ? | 11% | ? | -14% | -30*
COc1cccc(/C=N/NC(=O)c2ccoc2C)c1 | -20% | 3% | -7% | -13% | 0
O=C(Nc1nc2n(n1)C(c1ccccc1)C=C(c1ccccc1)N2)c1ccco1 (stereo not drawn) | ? | 56µM* | -8% | -1% | 4
O=C1/C(=C\c2ccccn2)SC(=S)N1c1ccc(S(=O)(=O)Nc2nccs2)cc1 | · | 56µM* | 3% | ? | 2
COC(=O)c1ccc(C2/C(=C(\O)c3ccc4c(c3)OCCO4)C(=O)C(=O)N2c2nnc(C)s2)cc1 (stereo not drawn) | · | -1% | · | · | 7
c1ccc(-n2c(SCc3nc(-c4cccs4)no3)nnc2-c2ccco2)cc1 | -17% | -10% | -1% | -10% | -20
O=C(Cn1sc2ccccc2c1=O)NC12CC3CC(CC(C3)C1)C2 | 16µM* | 2.5µM* | 20µM* | -28% | 1
O=C(CSc1nc2c([nH]c3ccccc32)c(=O)n1-c1ccccc1F)Nc1cccc(Cl)c1 | 2% | · | ? | ? | ·
O=C1C(c2ccncc2)N(CCC2=CCCCC2)C(=O)CN1C1CCCCC1 (stereo not drawn) | 7.9µM* | 3% | ? | ? | 1
CC(C)(C)c1ccc(C(=O)Nc2sc3c(c2C(=O)O)CCC3)cc1 | 14µM* | -8% | -7% | ? | -27
COc1ccc2c(c1)C(=O)[C@H](OC(=O)Nc1ccc(OC(F)F)cc1)[C@@H](c1ccc(OC)c(Br)c1)O2 | ? | 16% | -6% | -22% | 1
CCOc1ccc(C(=O)Nc2ccc3nc(N4CCN(CC)CC4)cc(C)c3c2)cc1 | · | 6% | · | · | 1
CCOc1ccc(/C=C/c2nc(C#N)c(NC3CCCCC3)o2)cc1 | -3% | · | ? | -11% | ·
O=C(CSc1nnc2c(n1)[nH]c1ccccc12)Nc1ccc(S(=O)(=O)Nc2ncccn2)cc1 | -8% | -23% | -3% | -5% | 4
O=C(O)C1CCc2sc3[nH]c(=S)n(-c4ccccc4)c(=O)c3c21 (stereo not drawn) | ? | 25µM* | -3% | -19% | 1
CCn1ccc2cc(S(=O)(=O)N3CCCN(C(=O)Nc4ccccc4F)CC3)ccc21 | 0% | · | -6% | 0% | ·
